Data: PubChem BioAssay AID1159580 (chemical genetic matrix, 2015)
The whole screen tested about 5,500 compounds, of which about 2,000 (36%) were called active. Inconclusive results (about 18%) are left out. No stated cut-off is given here; in the data, active means normalized growth mostly below about 0.91 (no sharp cut-off); inconclusive means no clear call, values can overlap the other calls; inactive means mostly above about 0.92. The list shows a part of the results.

Assay: chemical genetic growth profiling, strain panel (AID 1159580);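 further: tested at 20 µM; growth read once vehicle control cultures reached saturation at 30 °C; 1 = growth at the plate median or of vehicle wells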
Details: growth OD

Measured: normalized growth

O=C(O)c1cc(=O)c2cc(Cl)ccc2[nH]1
inactive: S. cerevisiae deletion strains, locus YAL013W, strain DEP1, stronger effect = lower value 0.985 | S. cerevisiae deletion strains, locus YBR021W, strain FUR4, stronger effect = lower value 1.03 | S. cerevisiae deletion strains, locus YBR229C, strain ROT2, stronger effect = lower value 1.01 | S. cerevisiae deletion strains, locus YCL029C, strain bik1, stronger effect = lower value 1.01 | S. cerevisiae deletion strains, locus YDL035C, strain GPR1, stronger effect = lower value 1 | S. cerevisiae deletion strains, locus YDL074C, strain BRE1, stronger effect = lower value 0.972 | S. cerevisiae deletion strains, locus YDL101C, strain DUN1, stronger effect = lower value 1 | S. cerevisiae deletion strains, locus YDL134C, strain PPH21, stronger effect = lower value 1 | S. cerevisiae deletion strains, locus YDL185W, strain tfp1, stronger effect = lower value 1 | S. cerevisiae deletion strains, locus YDL192W, strain arf1, stronger effect = lower value 1.01 | S. cerevisiae deletion strains, locus YDR101C, strain arx1, stronger effect = lower value 1.01 | S. cerevisiae deletion strains, locus YDR150W, strain NUM1, stronger effect = lower value 1.01 | S. cerevisiae deletion strains, locus YDR162C, strain NBP2, stronger effect = lower value 0.988 | S. cerevisiae deletion strains, locus YDR318W, strain mcm21, stronger effect = lower value 1.03 | S. cerevisiae deletion strains, locus YDR388W, stronger effect = lower value 1.01 | S. cerevisiae deletion strains, locus YDR502C, strain sam2, stronger effect = lower value 1 | S. cerevisiae deletion strains, locus YEL061C, strain CIN8, stronger effect = lower value 1 | S. cerevisiae deletion strains, locus YER110C, stronger effect = lower value 1 | S. cerevisiae deletion strains, locus YER155C, strain BEM2, stronger effect = lower value 0.995 | S. cerevisiae deletion strains, locus YER167W, strain BCK2, stronger effect = lower value 1.02 | S. cerevisiae deletion strains, locus YGL078C, strain dbp3, stronger effect = lower value 1 | S. cerevisiae deletion strains, locus YGL086W, strain mad1, stronger effect = lower value 1.01 | S. cerevisiae deletion strains, locus YGL248W, strain PDE1, stronger effect = lower value 1.02 | S. cerevisiae deletion strains, locus YGR078C, strain PAC10, stronger effect = lower value 0.995 | S. cerevisiae deletion strains, locus YGR135W, strain pre9, stronger effect = lower value 0.994 | S. cerevisiae deletion strains, locus YGR229C, strain SMI1, stronger effect = lower value 0.972 | S. cerevisiae deletion strains, locus YGR252W, strain gcn5, stronger effect = lower value 1.04 | S. cerevisiae deletion strains, locus YHR030C, strain SLT2, stronger effect = lower value 1 | S. cerevisiae deletion strains, locus YHR079C, strain IRE1 (second series), stronger effect = lower value 1.02 | S. cerevisiae deletion strains, locus YHR094C, strain hxt1, stronger effect = lower value 1.01 | S. cerevisiae deletion strains, locus YHR129C, strain ARP1, stronger effect = lower value 1.02 | S. cerevisiae deletion strains, locus YHR200W, strain rpn10, stronger effect = lower value 1.01 | S. cerevisiae deletion strains, locus YIL066C, strain RNR3, stronger effect = lower value 0.997 | S. cerevisiae deletion strains, locus YIL073C, strain SPO22, stronger effect = lower value 1.08 | S. cerevisiae deletion strains, locus YIL125W, strain kgd1, stronger effect = lower value 1.01 | S. cerevisiae deletion strains, locus YIR030C, strain dcg1, stronger effect = lower value 1.01 | S. cerevisiae deletion strains, locus YJL095W, strain BCK1, stronger effect = lower value 0.994 | S. cerevisiae deletion strains, locus YJL134W, strain LCB3, stronger effect = lower value 1.01 | S. cerevisiae deletion strains, locus YJL168C, strain set2, stronger effect = lower value 1 | S. cerevisiae deletion strains, locus YJL187C, strain SWE1 (second series), stronger effect = lower value 1.01 | S. cerevisiae deletion strains, locus YJR043C, strain POL32, stronger effect = lower value 1.01 | S. cerevisiae deletion strains, locus YJR075W, strain HOC1, stronger effect = lower value 0.983 | S. cerevisiae deletion strains, locus YKL009W, strain mrt4, stronger effect = lower value 1.03 | S. cerevisiae deletion strains, locus YKL068W, stronger effect = lower value 0.996 | S. cerevisiae deletion strains, locus YKL085W, strain MDH1 (second series), stronger effect = lower value 1.02 | S. cerevisiae deletion strains, locus YKL085W, strain MDH1, stronger effect = lower value 1.02 | S. cerevisiae deletion strains, locus YKL190W, strain CNB1, stronger effect = lower value 1 | S. cerevisiae deletion strains, locus YKR001C, strain vps1, stronger effect = lower value 1.01 | S. cerevisiae deletion strains, locus YLR039C, strain RIC1, stronger effect = lower value 1.02 | S. cerevisiae deletion strains, locus YLR058C, strain SHM2, stronger effect = lower value 1.01 | S. cerevisiae deletion strains, locus YLR102C, strain apc9, stronger effect = lower value 1.01 | S. cerevisiae deletion strains, locus YLR262C, strain YPT6, stronger effect = lower value 1.01 | S. cerevisiae deletion strains, locus YLR268W, strain sec22, stronger effect = lower value 1.01 | S. cerevisiae deletion strains, locus YLR330W, strain CHS5, stronger effect = lower value 1 | S. cerevisiae deletion strains, locus YLR342W, strain FKS1 (second series), stronger effect = lower value 1.08 | S. cerevisiae deletion strains, locus YLR371W, strain rom2, stronger effect = lower value 1.02 | S. cerevisiae deletion strains, locus YLR418C, strain cdc73, stronger effect = lower value 0.984 | S. cerevisiae deletion strains, locus YML016C, strain PPZ1, stronger effect = lower value 1 | S. cerevisiae deletion strains, locus YML032C, strain rad52, stronger effect = lower value 1.02 | S. cerevisiae deletion strains, locus YML124C, strain tub3, stronger effect = lower value 1 | S. cerevisiae deletion strains, locus YMR078C, strain ctf18, stronger effect = lower value 1.02 | S. cerevisiae deletion strains, locus YMR223W, strain ubp8, stronger effect = lower value 1.03 | S. cerevisiae deletion strains, locus YMR263W, strain SAP30, stronger effect = lower value 1 | S. cerevisiae deletion strains, locus YMR307W, strain GAS1, stronger effect = lower value 1.03 | S. cerevisiae deletion strains, locus YNL067W, strain RPL9B, stronger effect = lower value 0.994 | S. cerevisiae deletion strains, locus YNL128W, strain TEP1, stronger effect = lower value 0.951 | S. cerevisiae deletion strains, locus YNL153C, strain GIM3, stronger effect = lower value 0.999 | S. cerevisiae deletion strains, locus YNL233W, strain BNI4, stronger effect = lower value 1.01 | S. cerevisiae deletion strains, locus YNL250W, strain rad50, stronger effect = lower value 1.01 | S. cerevisiae deletion strains, locus YNL271C, strain bni1, stronger effect = lower value 1 | S. cerevisiae deletion strains, locus YNL298W, strain CLA4, stronger effect = lower value 1.01 | S. cerevisiae deletion strains, locus YNL307C, strain MCK1, stronger effect = lower value 1.03 | S. cerevisiae deletion strains, locus YNL322C, strain KRE1, stronger effect = lower value 0.998 | S. cerevisiae deletion strains, locus YNR052C, strain pop2, stronger effect = lower value 1.01 | S. cerevisiae deletion strains, locus YOL006C, strain TOP1, stronger effect = lower value 1.03 | S. cerevisiae deletion strains, locus YOL012C, strain htz1 1.31 | S. cerevisiae deletion strains, locus YOL147C, strain pex11, stronger effect = lower value 1.01 | S. cerevisiae deletion strains, locus YOR061W, strain CKA2, stronger effect = lower value 1 | S. cerevisiae deletion strains, locus YOR069W, strain VPS5, stronger effect = lower value 1.01 | S. cerevisiae deletion strains, locus YOR136W, strain idh2, stronger effect = lower value 1.01 | S. cerevisiae deletion strains, locus YOR144C, strain elg1, stronger effect = lower value 1 | S. cerevisiae deletion strains, locus YOR184W, strain ser1, stronger effect = lower value 1.06 | S. cerevisiae deletion strains, locus YOR316C, strain cot1, stronger effect = lower value 1.01 | S. cerevisiae deletion strains, locus YPL055C, strain LGE1, stronger effect = lower value 0.967 | S. cerevisiae deletion strains, locus YPL241C, strain CIN2, stronger effect = lower value 1 | S. cerevisiae deletion strains, locus YPR119W, strain clb2, stronger effect = lower value 1 | S. cerevisiae deletion strains, locus YPR141C, strain kar3, stronger effect = lower value 1.01 | S. cerevisiae deletion strains, locus YPR163C, strain tif3, stronger effect = lower value 1.01 | S. cerevisiae deletion strains, locus YPR167C, strain met16, stronger effect = lower value 1 | S. cerevisiae deletion strains, strain wtn01, stronger effect = lower value 1.01 | S. cerevisiae strains, strain wild type, stronger effect = lower value 0.988
